ELG1 repair inh: ELG1-dependent DNA repair inhibition; Potency, µM (highest dose often 46.1 µM), hits mostly inhibitors; actives 2.3% (n = 330,000); HEK293T ELG1-luciferase reporter, luminescence, 16 h; DNA damage induced by 5-fluorouridine; further: nearly all actives have a fitted effect of over 55% in size
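5-Fluorouridine DNA damage + compound/DMSO, 2,000 cells/well, 16 h, 37 °C/5% CO2. ONE-Glo, 30 min RT, luminescence. Readout = decrease in reporter signal.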
FBPA coupling cs: inhibits coupling enzyme system, counter-screen for aldolase hits; coupling enzyme system counterscreen, AmpLite Red fluorescence; actives 0.67% (n = 290,000); activity change, negative = inhibition, % at 58.2 µM, hits read low; in the data active means activity change below about -30%
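First, compound is pin-transferred into glyceraldehyde-3-phosphate coupling-enzyme reagent at 57.5 uM final and held 10 min at RT. Next, substrate, coupling system and AmpLite Red are added. After 20 min RT, fluorescence (525/598 nm) is read.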
Giardia kill: Giardia lamblia killing; AID 540267; Giardia lamblia trophozoite viability; actives 0.15% (n = 340,000); activity change, % at 7.66 µM, hits read low; in the data active means activity change below about -80%; inconclusive means between about -30% and that limit;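 further: parasites exposed to compound for two days anaerobically before the ATP read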
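Luminescence from cellular ATP indicates surviving trophozoites (100 cells/well) following 48 hrs anaerobic compound treatment at 37 deg C; signal develops 15-30 min at room temperature.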
Sfp inh: inhibitors of Bacillus subtilis Sfp phosphopantetheinyl transferase. Q9F4F7. Biochemical Sfp PPTase activity, qHTS. Potency, µM, most hits filed as inhibitors. actives 3.5% (n = 310,000). AID 1490;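 further: the enzyme is Sfp with the accession as filed and its product quenches rhodamine fluorescence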
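Step 1, compound plus 15 nM Sfp-PPTase, 15 min, room temperature. Step 2, add rhodamine-CoA (5 uM) and BHQ-2-YbbR (12.5 uM). Step 3, read 525/598 nm fluorescence at 0 and 30 min.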
Each line names hits and unclear results; the compound was inactive in the other large screens; ! = a repeat was not active. Sampled rows, rich in hits. Any-hit rate of the full collection: about 5.5%. Unless noted, the call rests on the fitted dose curve; in most records, active means well fitted curve in the direction sought with a large enough effect; inconclusive means small, poorly fitted or top-dose-only effect, or another doubt; inactive means no such curve, though single readings can be large; an effect the other way counts as inactive or inconclusive.

CCOc1ccc(C(=O)COC(=O)c2cc([N+](=O)[O-])ccc2N2CCOCC2)cc1	none (no result: FBPA coupling cs, Sfp inh)
CCCNC(=O)c1onc(CSc2ccc(F)cc2)c1C(=O)NCCOC	none (no result: FBPA coupling cs, Sfp inh)
COc1ccc(C(=O)N=c2c(C#N)cc3c(=O)n4cccc(C)c4nc3n2Cc2ccco2)cc1	Sfp inh 56µM (no result: Giardia kill)
CCc1ccc(CNC(=O)c2cc3c(C)nc4ccccc4c3o2)cc1	ELG1 repair inh 14.6µM
CC(C(=O)N1CCN(c2ccc(Cl)cc2)CC1)c1ncc(C(F)(F)F)cc1Cl (stereo not given)	none
Cn1c(OCc2cccnc2)nc2c1c(=O)n(Cc1ccc(Cl)cc1)c(=O)n2C	none (no result: ELG1 repair inh, FBPA coupling cs, Sfp inh)
Cc1cc2c(c(=O)n1Cc1cccnc1)C(Cc1ccccc1)C(C#N)=C(N)O2 (stereo not given)	none
NS(=O)(=O)c1ccc(CCNC(=O)COC(=O)CC(c2ccccc2)c2ccccc2)cc1	ELG1 repair inh 21µM
O=C([O-])[C@@H]1[O][Sb+]([O][Sb+]2[O][C@H]([C@H](O)CO)[C@H](O)[C@H](C(=O)[O-])[O]2)[O][C@H]([C@H](O)CO)[C@@H]1O	none (no result: ELG1 repair inh, Giardia kill)
NCCc1nnc(SCC(=O)c2ccc(Cl)cc2)o1	ELG1 repair inh inconclusive, Sfp inh 56µM
CCCc1cc2c(=O)c(-c3nc4ccccc4s3)c(COCC(=O)O)oc2cc1O	ELG1 repair inh inconclusive
CCc1nnc(NC(=O)c2ccc(S(=O)(=O)N(C)c3ccccc3)cc2)o1	ELG1 repair inh 7.3µM
CC(C)(C)[Si](C)(C)c1c2c(nc3ccc(OCc4ccccc4)cc13)-c1cccc(=O)n1C2	Sfp inh 56µM (no result: ELG1 repair inh, Giardia kill)
COc1ccc(CCN2CC(C(=O)N(C)Cc3ccc(C)o3)CCC2=O)cc1 (stereo not given)	ELG1 repair inh inconclusive, Sfp inh 22µM
Cc1sc(NC(=O)CCl)c(C(=O)c2ccccc2)c1C	ELG1 repair inh inconclusive, Sfp inh 22µM
CCOC(=O)C1=CCN(Cc2ccccc2)CC1	Sfp inh inconclusive
Cc1ccc(O)c(NC2=C(Cl)C(=O)N(Cc3ccccc3)C2=O)c1	Sfp inh 7.1µM
Cc1ccc2c(c1C)NC(=O)C21N2CCCC2C(C(=O)c2ccc3ccccc3c2)C12C(=O)Nc1ccccc12 (stereo not given)	none
NN1C(=O)/C(=C\c2ccco2)SC1=S	Sfp inh 3.2µM
CC(=O)C[C@H](O)[C@@H](NC(=O)OC(C)(C)C)C(C)C	none (no result: ELG1 repair inh, Giardia kill)
O=C(/C=C/c1cccc(OCc2ccccc2)c1)c1cccnc1	ELG1 repair inh inconclusive, Sfp inh 50µM
COc1ccccc1NC(=O)N(CCN1CCOCC1)Cc1cc2cc(C)cc(C)c2[nH]c1=O	ELG1 repair inh inconclusive
O=C1C2C3C=CC(CNS(=O)(=O)c4ccccc4[N+](=O)[O-])(O3)C2C(=O)N1c1ccccc1 (stereo not given)	Sfp inh 28µM
CCC(=O)N(Cc1ccco1)Cc1cc2cccc(C)c2n2nnnc12	none
Cc1cccc(NC(=O)c2nc[nH]c2C(=O)Nc2cccc(C)c2)c1	none
NS(=O)(=O)c1cc2c(cc1Cl)N[C@@H]([C@@H]1C[C@@H]3C=C[C@H]1C3)NS2(=O)=O	none (no result: ELG1 repair inh, Giardia kill)
CSc1ccccc1NC(=O)C1=COCCO1	none (no result: FBPA coupling cs)
Cc1ccc2c(c1)nnn2C1CCN(S(=O)(=O)c2cccc(S(=O)(=O)N(C)C)c2)CC1	ELG1 repair inh 20.6µM
CC(=O)C1=C(c2ccccc2)NC(=O)NC1c1ccc(O)c(O)c1 (stereo not given)	Sfp inh 45µM
CCN(Cc1ccccc1)C(=O)c1cc(S(=O)(=O)N2CCOCC2)cn1C	none
C[C@@]12CCC[C@@](C)(C(=O)O)C1CC[C@@]13C[C@@H](NCc4ccccc4)[C@@](C)(CCC12)C3 (stereo not given in full)	none (no result: FBPA coupling cs, Sfp inh)
COc1ccc(C)cc1-n1nnnc1SCc1cc(=O)n2cc(C)ccc2n1	ELG1 repair inh 17.8µM
COc1cc(NC(=O)c2cc(-c3ccccc3)on2)cc(OC)c1OC	ELG1 repair inh inconclusive
Cc1ccccc1OCc1nc2ccc(S(=O)(=O)N3CCOCC3)cc2[nH]1	ELG1 repair inh inconclusive, Sfp inh 40µM
CCOC(=O)c1c(N)sc(C(N)=O)c1C	Sfp inh inconclusive
CCOc1ccc(-n2c(N)c(C(=O)NCc3ccco3)sc2=S)cc1	Sfp inh 13µM
CCn1cc(C(=O)NCc2ccco2)c(=O)c2ccc(C)nc21	none
CCOC(=O)c1c(NC(=O)CSc2nnc(C)s2)sc2c1CCN(C)C2	Sfp inh 17.8µM
Cc1cccc(NS(=O)(=O)c2cccc(C(=O)NCC(c3ccc(F)cc3)N3CCOCC3)c2)c1 (stereo not given)	none (no result: ELG1 repair inh, FBPA coupling cs, Sfp inh)
Cc1nc(N2CCN(c3ccccc3O)CC2)c2c(-c3ccccc3)csc2n1	ELG1 repair inh 18µM
C[C@@H]1CN([C@@H](C)CO)C(=O)c2cc(NC(=O)CCN3CCOCC3)ccc2O[C@@H]1CN(C)C(=O)Nc1ccccc1	none (no result: FBPA coupling cs, Sfp inh)
CC1(C)Cc2c(sc3nnn(CC(=O)Nc4ccccc4)c(=O)c23)CO1	ELG1 repair inh inconclusive
COc1cc(OC)c(OC)cc1CN1CCN(Cc2cccn2C)CC1	Sfp inh 50.1µM
CCCCCCCCCCC(CO)CCCCCCCC (stereo not given)	none (no result: ELG1 repair inh, FBPA coupling cs, Giardia kill)
COCCNC(=O)c1ccc(CS(=O)(=O)c2cccc(C(F)(F)F)c2)o1	none
CCCC[n+]1ccn(C2=C([O-])c3ccccc3C(=O)/C2=N\S(=O)(=O)c2ccc(Cl)cc2)c1	ELG1 repair inh inconclusive, FBPA coupling cs -45
CC(C)(C)OC(=O)NCCCC[C@H](NC(=O)c1nc[nH]c1C(=O)N[C@@H](CCCCNC(=O)OC(C)(C)C)C(=O)OC(C)(C)C)C(=O)OC(C)(C)C	ELG1 repair inh 9.2µM
CCCCNc1nnc(SCC(=O)N2CCN(S(=O)(=O)c3ccc4ccccc4c3)CC2)s1	ELG1 repair inh 23.1µM
CCNC(=S)Nc1ccc(OCc2nc3ccccc3s2)cc1	ELG1 repair inh inconclusive, Sfp inh 20µM
O=C(O)CCCN1C(=O)/C(=C/c2ccc(-c3nc4ccccc4s3)o2)SC1=S	ELG1 repair inh inconclusive, Sfp inh 40µM
NS(=O)(=O)c1ccc(CCNC(=O)c2ccc[nH]c2=S)cc1	Sfp inh 56µM
N=c1c2c(n(Cc3ccc(F)cc3)c3c1CCC3)CCCC2	none
Cc1cc2c(cc(C(=O)N3CCC(C(=O)N4CCCC4)CC3)n2Cc2c(F)cccc2Cl)o1	Sfp inh 50µM
COc1ccc(-n2c(SCC(=O)Nc3nccs3)nnc2-c2ccoc2C)cc1	ELG1 repair inh 20.6µM

Bioassay records: PubChem, National Center for Advancing Translational Sciences (NCATS)
